Screening results from PubChem.
In the library only some 9.1% were active in any assay of this set; here they are far more common.
M1 antagonist – antagonists of rat M1 muscarinic receptor; CHO-M1 cells, Fluo-4 calcium, ACh EC80 antagonist mode; stronger effect = lower value; B-score at 10 µM; 64,000 tested, 3.4% active;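 active means calcium fluorescence response, raw or row-and-column corrected B-score, differing from the plate sample mean either way at a set confidence level, mostly lower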
D1 allo mod – D1 CRE-luciferase signal change, two-sided – cell-based, HEK293 D1, dopamine EC30, D1 allosteric modulator project, primary screen; dopamine EC30 potentiation; actives deviate in either direction; B-score at 10 µM; 58,000 tested, 5.9% active; AID 641, 2007;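 active means luminescence count or its row- and column-corrected plate score outside the 99.7% band of the plate's sample wells, on either side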
M1 ag – M1 muscarinic receptor agonists, primary screen, CHO-M1 cells, Fluo-4 calcium, agonist mode | AID 626, 2007 | 64,000 tested, 3% active | B-score at 10 µM | Fluo-4 calcium fluorescence; stronger effect = higher value;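 active means fluorescence rise, raw or as B-score row- and column-corrected plate score, outside the 99.7% band of its plate's samples, either direction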
Htt clearance – clearance of mutant huntingtin inclusions, primary screen, imaging, HeLa Exon1htt(103Q)mCFP, confocal imaging. aggregate imaging; zero = plate's median compound well. inhibition, % at 1.5 µM. 47,000 tested, 0.42% active. AID 853, 2007;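 active means inhibition of aggregate fluorescence above about 70%, also judged a hit by eye on the cell image, limit read from the data, passing the limit was not always enough; inconclusive means no rule stated for this call; inactive means not judged a hit on image review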;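 further: cells exposed to compound for three days before fixation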
M1 agonist conf – rat M1 muscarinic receptor agonists, confirmation, CHO-M1 cells, Fluo-4 calcium, duplicate retest; 1,700 tested, 19% active; AID 1488, 2009; shares compounds with M1 ag; fluorescence change (max-min) at 10 µM; Fluo-4 calcium fluorescence, agonist mode; actives lie on both sides;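 active means fluorescence change differs from the solvent-only DMSO control mean at a set confidence level in both duplicate runs; inconclusive means differs from solvent-only control mean in just one of two runs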;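 further: an EC20 dose of acetylcholine follows compound addition during the same imaging run; raw fluorescence intensity difference in instrument units with no normalization to controls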
M4 ag counter – agonist activity at rat M4 receptor, confirmation, counter-screen for M1 allosteric modulator project, cell-based, agonist mode | shares compounds with M1 ag | CHO M4/Gqi5 cells, Fluo-4 calcium fluorescence; actives lie on both sides | fluorescence change (max-min) at 10 µM | 1,700 tested, 9% active;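 active means fluorescence change differing from the plate's solvent-only control wells at 99.7% confidence in both duplicates, whether higher or lower; inconclusive means differs from solvent controls in only one of two duplicates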
Target sequence (P08485 whole entry, looked up): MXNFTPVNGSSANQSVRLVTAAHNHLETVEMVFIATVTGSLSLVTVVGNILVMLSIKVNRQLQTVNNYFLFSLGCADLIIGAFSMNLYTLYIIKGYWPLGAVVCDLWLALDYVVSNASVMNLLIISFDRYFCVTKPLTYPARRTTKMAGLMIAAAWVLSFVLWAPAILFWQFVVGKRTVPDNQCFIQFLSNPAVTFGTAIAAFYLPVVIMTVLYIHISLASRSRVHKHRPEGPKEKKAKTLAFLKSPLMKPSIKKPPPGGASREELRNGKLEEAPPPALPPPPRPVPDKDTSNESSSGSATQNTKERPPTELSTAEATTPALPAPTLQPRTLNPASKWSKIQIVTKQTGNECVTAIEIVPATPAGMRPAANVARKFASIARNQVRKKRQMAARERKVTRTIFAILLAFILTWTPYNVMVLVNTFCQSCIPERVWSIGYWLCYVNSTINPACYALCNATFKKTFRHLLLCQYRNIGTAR
* hit, by the source's call; ? = inconclusive; nt = no result given.

SMILES | M1 antagonist | D1 allo mod | M1 ag | Htt clearance | M1 agonist conf | M4 ag counter
CCOC(=O)SC1=N/C(=C\c2ccc(N(C)C)cc2)C(=O)S1 | 0.66 | -0.3 | 10* | nt | ? | ?
O=C1c2ccccc2C(Nc2ccc(S(=O)(=O)N3CCCCC3)cc2)N1Cc1ccco1 (configuration not stated) | nt | nt | nt | -50 | nt | nt
N=c1c(C(=O)NCc2ccco2)cc2c(=O)n3ccccc3nc2n1CCc1ccccc1 | 0.5 | -3 | 9.6* | nt | 39 | 3.6
COc1ccc2c(C=Nc3c(C)n(C)n(-c4ccccc4)c3=O)c(O)n(Cc3ccco3)c(=O)c2c1 | -2.2* | 0.83 | 9.5* | nt | 11 | -8.7
CCOC(=O)C1CCCN(c2nc3ccccc3nc2C(C#N)C(=O)OCCOC)C1 (configuration not stated) | -0.83 | 2 | 6.8* | nt | -7 | -28
CCOC(=O)c1ccc(NC(=O)N2CCN(c3ccccn3)CC2)cc1 | 0.0017 | 0.65 | 0.82 | 4 | nt | nt
CCCN1Cc2cccc(C(=O)Nc3cc(OC)cc(OC)c3)c2C1=O | 0.062 | 0.026 | 0.28 | nt | nt | nt
CN1CCN(CCCNC(=O)c2cn(C3CCCCC3)c(=O)c3c2c2ccccc2n3C)CC1 | 0.36 | -0.065 | -0.44 | 0 | nt | nt
COc1ccccc1NC(=O)CN(Cc1ccco1)C(=O)c1ccc(-n2nc(C)cc2C)cc1 | 0.18 | -1.1 | 5.9* | 58 | -17 | ?
O=C(Nc1ccc(CCC(=O)N2CCCC2)cc1)c1ncn[nH]1 | -0.0062 | nt | 1.8* | nt | 6.1 | -9.7
CCOC(=O)C1CCN(C(=O)c2cccnc2Cl)CC1 | nt | nt | nt | 10 | nt | nt
CCNC(=O)CSc1nnc(-c2cccc(S(=O)(=O)N(CC)CC)c2)n1CCc1ccccc1 | nt | nt | nt | 17 | nt | nt
Cc1noc(C)c1COC(=O)CCCc1c[nH]c2ccccc12 | -0.33 | -0.12 | -0.32 | nt | nt | nt
CCCCOC(=O)C(C#N)c1nc2ccccc2nc1N1CCN(Cc2ccc3c(c2)OCO3)CC1 (configuration not stated) | -0.23 | -2.2 | 14* | nt | 31 | 6.1
COc1cc(NS(=O)(=O)c2ccc(Br)s2)cc(OC)c1 | -0.16 | 0.15 | 0.066 | nt | nt | nt
CCC1CCCCN1C(=O)CSc1nnc(-c2cccc(Cl)c2)o1 (configuration not stated) | 0.23 | -0.21 | 2.5* | nt | -12 | -23
O=C(CN1C(=O)c2cccc3cccc1c23)Nc1cccnc1 | 0.63 | 0.083 | -0.25 | 20 | nt | nt
Cc1ccc2c(c1)[nH]c1c(N3CCN(Cc4ccccc4)CC3)ncnc12 | -3.1* | -3.9 | 3.9* | 4 | -13 | ?
O=C(c1cc(-c2ccncc2)nc2ccccc12)N1CCN(c2ccc(N3CCOCC3)nn2)CC1 | 0.35 | -0.087 | 4.8* | nt | -22 | -28
Cc1ccc(/C=c2\sc3nc(-c4cccs4)nn3c2=O)o1 | 0.3 | -0.014 | 46* | 6 | 39 | 48
O=C(CCS(=O)(=O)c1ccc(Br)s1)N1CCc2ccccc21 | 0.33 | 0.58 | 0.82 | 63 | nt | nt
COc1ccccc1CCNC(=O)c1cnn2c(C(F)F)cc(C)nc12 | -0.53 | nt | 2.5* | nt | -9.9 | -34
O=C1c2ccccc2C(=O)N1SC1CCCCC1 | -0.76 | nt | 6.4* | nt | ? | -43
COC(=O)C1=C(C)OC(N)=C(C#N)C1c1c(C)nn(-c2ccccc2)c1Cl (configuration not stated) | -0.11 | -0.35 | -0.41 | nt | nt | nt
CCc1cc2c(=O)c(-c3nc4ccccc4n3C)coc2c(CN2CCOCC2)c1O | -0.63 | -0.23 | 0.15 | nt | nt | nt
SMILES | M1 antagonist | D1 allo mod | M1 ag | Htt clearance | M1 agonist conf | M4 ag counter
CN1CCC2(CC1)C1CN(C)CC=C1C(C#N)=C(N)C2(C#N)C#N (configuration not stated) | 0.41 | nt | 34* | 51 | 215* | 160*
CCOC(=O)C1=C(CS(=O)(=O)c2ccccc2)NC(=O)NC1c1ccccc1 (configuration not stated) | 0.21 | -0.64 | 4.3* | nt | ? | ?
CC(C)COC(=O)NCCOC(=O)Nc1cccc(Cl)c1 | -2.2* | -0.96 | 7.5* | -31 | -0.81 | -85*
Cn1c(=O)n(-c2cccc(Cl)c2)c(=O)c2c3c(sc21)COC(C)(C)C3 | nt | nt | nt | 11 | nt | nt
CN(CCCC(=O)Nc1ccncc1)S(=O)(=O)c1ccc(Cl)cc1 | -0.21 | -1.4 | 4.1* | 26 | 5.1 | -25
O=C(Cn1nnc(-c2ccccc2-n2cnnn2)n1)N1CCCCC1 | -0.46 | -0.1 | -0.62 | -31 | nt | nt
COc1ccc2c(=O)c(C(=O)NCCc3ccc(OC)c(OC)c3)c[nH]c2c1 | -0.92 | 1.9 | 4.9* | 3 | ? | ?
c1ccc(-c2nnc(SCc3cn4ccsc4n3)o2)cc1 | -0.42 | 0.76 | 39* | nt | -13 | -40
CC(=O)c1ccc(NC(=O)N2CCN(c3cccc(Cl)c3)CC2)cc1 | -2.8* | -0.83 | 5.1* | 19 | ? | -28
COc1cccc(N2CCN(c3ncnc4c3[nH]c3ccccc34)CC2C)c1 (configuration not stated) | -3.4* | nt | 11* | nt | ? | -52
Cc1ccnc(NC(=O)CCC(=O)N(CC(=O)NCC2CCCO2)Cc2ccc(F)cc2)c1 (configuration not stated) | -0.86 | -0.23 | -1.2 | -44 | nt | nt
O=C(Nc1nc2ccccc2[nH]1)c1ccccc1 | nt | nt | nt | 20 | nt | nt
c1ccc(CN2CCN(c3ncnc4c3[nH]c3ccccc34)CC2)cc1 | -2.7* | -4.9* | 3.9* | nt | -1.9 | ?
CCCc1[nH]nc2c1C(CCc1ccccc1)C(C#N)=C(N)O2 (configuration not stated) | 0.095 | -1 | 2.7* | nt | ? | -24
CNC(=O)c1cc2c(=O)n3cccc(C)c3nc2n(C(C)C)c1=N | 0.042 | -0.035 | 0.63 | -26 | nt | nt
CCn1c(SCC(=O)Nc2ccc3c(c2)OCO3)nc2c1c(=O)n(C)c(=O)n2C | -0.38 | 3.2 | -0.49 | nt | nt | nt
CC(C)c1nc2oc3c(NCC4CCCO4)ncnc3c2c2c1COC(C)(C)C2 (configuration not stated) | -0.059 | 12* | 4.5* | -9 | -26 | -42
CCc1ccc(N(CC(=O)NC2CCCC2)S(=O)(=O)c2c(C)noc2C)cc1 | -0.27 | 0.041 | -0.024 | nt | nt | nt
CCCCOc1ccc(C(=O)Nc2ccncc2)cc1 | -3.7* | -2.9 | 11* | nt | -17 | ?
O=C(NCC1CCCO1)c1ccccc1-c1nc(-c2ccccc2)no1 (configuration not stated) | 0.1 | nt | 2.4* | nt | -15 | ?
CC(=O)c1cccc(NC(=S)NC(=O)CC(C)(C)C)c1 | nt | nt | nt | -8 | nt | nt
CCCCC(=O)Nc1ccc(C(=O)NCc2ccncc2)cc1 | 1.3 | -1.2 | 19* | nt | ? | -49
O=C(Nc1nnc(CC(=O)N2CCCC2)s1)c1cnccn1 | nt | 0.18 | nt | nt | nt | nt
O=S(=O)(c1ccccc1)c1nc(-c2ccccc2)oc1NCc1cccnc1 | -0.0066 | 2 | -0.41 | nt | nt | nt
COCCCn1c(C(C)C)nc2oc3cc(OC)ccc3c(=O)c2c1=O | 1.8 | -0.047 | 13* | 37 | -10 | -23
